Bioassay records deposited in PubChem by National Center for Advancing Translational Sciences (NCATS).
A selection: hits, their analogues and other compounds. The true share with any hit is near 4.6%.
D1 antagonist = Antagonist of Human D 1 Dopamine Receptor: qHTS. D(1A) dopamine receptor (Homo sapiens), P21728. HEK293 TREx D1 cells, calcium flux, dopamine EC80; hits give low values. activity change, negative = inhibition, % at 10 µM. hit rate 3.2% among 360,000. AID 504652, 2011; in the data active = activity change below about -30%
Target sequence (P21728 whole entry, looked up): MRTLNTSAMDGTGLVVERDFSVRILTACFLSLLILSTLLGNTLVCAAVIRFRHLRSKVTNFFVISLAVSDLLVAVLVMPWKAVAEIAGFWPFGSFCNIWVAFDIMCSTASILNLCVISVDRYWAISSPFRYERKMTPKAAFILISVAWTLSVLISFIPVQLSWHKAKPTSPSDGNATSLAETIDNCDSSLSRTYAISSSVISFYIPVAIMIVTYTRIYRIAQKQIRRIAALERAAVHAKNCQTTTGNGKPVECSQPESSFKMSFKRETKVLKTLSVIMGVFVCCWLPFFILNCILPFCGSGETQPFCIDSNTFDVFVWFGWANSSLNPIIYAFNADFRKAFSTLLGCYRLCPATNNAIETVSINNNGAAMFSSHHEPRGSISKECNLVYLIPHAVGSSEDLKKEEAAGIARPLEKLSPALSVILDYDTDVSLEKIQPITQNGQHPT
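HEK293 T-REx cells expressing inducible, force-coupled D1 receptor; no-wash Ca dye, 30–90 min RT. Cmpd → 180 s read at 1 Hz → EC80 DA → 180 s read.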
TRHR agonist = qHTS for Small Molecule Agonists and Allosteric Enhancers of Human TRH Receptor: Primary Screen for Agonists | Thyrotropin-releasing hormone receptor (Homo sapiens), P34981 | TRHR cells, calcium flux fluo-8, FDSS agonist mode | activation, % at 2 µM | hit rate 0.18% among 360,000 | AID 493084, 2011
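TRHR-expressing cells, plated overnight in medium with 10% serum, were loaded with fluo-8 calcium dye at room temperature. After a 10 s baseline, library compound was pin-added and calcium release was recorded kinetically (ex 480/em 530) as agonist response.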
D1 agonist = Allosteric Agonists of the Human D1 Dopamine Receptor: qHTS; HEK293 T-REx D1 cells, calcium flux, agonist mode; AID 504660, 2011; activation, % at 2 µM; D(1A) dopamine receptor (Homo sapiens), P21728; hit rate 1% among 360,000
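Tetracycline-induced HEK293 TREx D1 cells, force-coupled to calcium signalling, were dye-loaded with a no-wash calcium kit. Compound was pin-added after a 10 s baseline. Fluorescence was read kinetically at 1 cycle/s for 180 s, with calcium rises flagged as agonism.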
TRHR PAM = qHTS for Small Molecule Agonists and Allosteric Enhancers of Human TRH Receptor: Primary Screen for Enhancers | TRHR cells, fluo-8 calcium fluorescence, EC20 TRH enhancement | enhancement, % at 2 µM | hit rate 0.66% among 360,000; in the data active = enhancement above about 30%
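TRHR-expressing cells loaded with fluo-8 calcium dye were read kinetically (ex 480/em 530) during compound addition, then stimulated with an EC20 of TRH (10 nM final). Enhancement of the Gq-mediated intracellular calcium response was scored.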
D1 PAM = Potentiators of Human D1 Dopamine Receptor: qHTS; D(1A) dopamine receptor (Homo sapiens), P21728; HEK293 TREx D1 cells, calcium flux, dopamine EC20 potentiation; potentiation, % at 10 µM; hit rate 0.036% among 360,000; in the data active = potentiation above about 30%
Hits are given with their value; n = inactive. Rule as the data show it, unless noted: active = activation above about 30%; inactive = the rest.

SMILES | D1 antagonist | TRHR agonist | D1 agonist | TRHR PAM | D1 PAM
CCc1ccc(-n2nc(CO)c(C(=O)NCc3ccccn3)n2)cc1 | n | n | n | n | n
COCCn1c(-c2ccc(Br)cc2)nc2oc3cc(OC)ccc3c(=O)c2c1=O | -45 | n | n | n | n
COc1cccc(Nc2sc(C(=O)c3ccc4c(c3)OCO4)c(N)c2S(=O)(=O)c2ccccc2)c1 | n | n | n | n | n
Cc1ccc(CNC(=O)CN(c2cccc([N+](=O)[O-])c2)S(=O)(=O)c2ccccc2)cc1 | n | n | n | n | n
CNS(=O)(=O)c1cn(CC(=O)N2CCN(c3cc(C)ccc3C)CC2)cc1S(=O)(=O)NC | n | n | n | n | n
COc1ccc(/C=N/Nc2ccccc2C(=O)O)cc1Cn1cc([N+](=O)[O-])cn1 | -32 | n | n | n | n
O=S(=O)(Cc1ccc(Cl)cc1)N1CCCC1 | -74.4 | n | n | n | n
CC1=CC(=C(C#N)c2nc3ccccc3s2)C=C(C)N1Cc1ccco1 | n | n | 44 | n | n
CSc1cccc(NC(=O)Cn2c(=O)n(Cc3ccccc3)c(=O)c3sc4ccccc4c32)c1 | n | n | n | n | n
O=C(Nc1cccc(Br)c1)c1cc(S(=O)(=O)N2CCCCC2)c[nH]1 | n | n | n | n | n
COC(=O)C(C)(C)ONC(=O)Nc1ccccc1[N+](=O)[O-] | n | n | n | 30.6 | n
Cc1ccc(-n2[nH]c(C)c(/C=N/NC(=O)c3ccc([N+](=O)[O-])cc3)c2=O)c(C)c1 | n | n | n | 50 | n
Cc1ccccc1C(=O)Nc1nnc(SCc2cc(=O)c3c(C)ccc(C)c3[nH]2)s1 | n | n | n | n | n
COc1ccc(Nc2nc(C#N)nc(NC3CCCC3)n2)cc1 | -36 | n | n | n | n
COc1ccc(NS(=O)(=O)c2cccc(-c3nnc(-c4ccccc4)o3)c2)cc1 | -32 | n | n | n | n
O=C(Nc1cccc(C(F)(F)F)c1)C1CCN(S(=O)(=O)c2ccc(N3CCCC3=O)cc2)CC1 | -47 | n | n | n | n
COc1ccc(C2NCCc3c2[nH]c2ccccc32)cc1CN1CCc2cc(OC)c(OC)cc2C1C (stereo unspecified) | -54 | n | 36 | n | n
Cc1cccc(C(=O)Nc2nnc(S(=O)(=O)N(C)Cc3ccc(Cl)cc3)s2)c1 | n | n | n | n | n
CCOC(=O)C(CCCOc1cccc(OC)c1)C(=O)OCC | -34 | n | n | n | n
O=C(COC(=O)CCNS(=O)(=O)c1ccccc1F)Nc1nnc(-c2ccccc2)o1 | n | n | n | n | n
COc1cc(-c2nc3nc(C)cc(C)n3c2Nc2ccc(Cl)cc2)ccc1O | n | n | n | n | n
CC(OC(=O)c1cnccn1)C(=O)Nc1nc(-c2cccc([N+](=O)[O-])c2)cs1 (stereo unspecified) | -32 | n | n | n | n
CCOC(=O)C1=C(C)Nc2ccccc2N=C1NC(=O)Cc1ccc(Br)cc1 | n | n | n | n | n
COc1ccc(-c2nc(CSCC(=O)N3CCN(c4ccc(F)cc4)CC3)c(C)o2)cc1 | -33 | n | n | n | n
CSCCCNC(=S)Nc1ccc(N2CCOCC2)cc1N1CCOCC1 | n | n | n | n | n
SMILES | D1 antagonist | TRHR agonist | D1 agonist | TRHR PAM | D1 PAM
CCOC(=O)c1cc2c(=O)n3ccccc3nc2n(CC2CCCO2)c1=NC(=O)c1ccc(C)cc1 (stereo unspecified) | n | n | n | n | n
c1ccc(Cn2nnc3c(N4CCC5(CC4)OCCO5)ncnc32)cc1 | n | n | n | n | n
CC(C)(C)n1ncc2c(=O)n(CC(=O)N3CCCC3)cnc21 | n | n | n | n | n
COc1ccc(S(=O)(=O)N2CCC(C(=O)N[C@@H](C)C(=O)NCc3ccc(F)cc3)CC2)cc1 | -35 | n | n | n | n
CN(Cc1ccc(C#CCCO)cc1)CC1CCCN(CCc2ccc(Cl)cc2)C1 (stereo unspecified) | -38 | n | n | n | n
C/C(=N\NC(=O)c1nnn(-c2nonc2N)c1-c1ccc2c(c1)OCO2)c1ccccc1 | n | n | 33.6 | n | n
CCOC(=O)C1=C(COC(=O)c2ncc(Cl)c(Cl)c2Cl)NC(=O)NC1C (stereo unspecified) | -48.8 | n | n | n | n
